Records with an inconclusive call do not appear. Where a call stands in place of a potency, no number is given. Activity calls are given as the source filed them. The call rests on the fitted dose curve.

The assay is described as follows: qHTS for Inhibitors of Cell Surface uPA Generation: Wild-type Protective Antigen (WT-PrAg) Counterscreen for Cherry-picked Compounds. As to conditions: cells, WT protective antigen toxicity counterscreen; series mostly up to 115 µM. (qHTS replaces the single test concentration by a dilution series.)
In the case of `C/C(=N\NC(=O)c1cccc([N+](=O)[O-])c1)c1cccnc1`, the Potency entry was “inactive”.

Regarding `COc1cc(C(=O)N/N=C(\Cc2ncc[nH]2)c2ccccc2)cc(OC)c1OC`, the Potency entry is “inactive”. Then `CC1(C)CC(=O)C=C(c2ccc3ccccc3c2)C1`, with “inactive”.
